High-throughput results: PubChem, National Center for Advancing Translational Sciences (NCATS)
JMJD2A Tudor inh = qHTS Assay for Inhibitors of JMJD2A-Tudor Domain | 390,000 compounds, 4.4% hits | Potency, µM (highest dose often 114 µM), actives largely listed as inhibitors | AlphaScreen JMJD2A-Tudor / H3K4me3 peptide binding | AID 504339, 2011 | Lysine-specific demethylase 4A (Homo sapiens), O75164; further: nearly all actives have a fitted effect of over 50% in size
HP1b chromo inh = HTS for Inhibitors of HP1-beta Chromodomain Interactions with Methylated Histone Tails | Potency, µM (series often up to 114 µM), usual class: inhibitors | AID 540317, 2011 | Chromobox protein homolog 1 (Homo sapiens), P83916 | AlphaScreen HP1-beta / biotin-H3K9me3 peptide binding | 390,000 compounds, 0.56% hits; further: nearly all actives have a fitted effect of over 70% in size
Target sequence (P83916 whole entry, looked up): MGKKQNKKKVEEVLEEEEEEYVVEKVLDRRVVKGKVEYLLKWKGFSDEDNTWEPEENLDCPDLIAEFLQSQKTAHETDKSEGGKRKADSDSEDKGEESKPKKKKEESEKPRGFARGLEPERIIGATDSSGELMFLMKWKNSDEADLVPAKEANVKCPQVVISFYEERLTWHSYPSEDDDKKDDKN
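Compound inhibition of the preformed complex between 50 nM HP1-beta and 50 nM biotinylated H3K9me3 peptide was read by AlphaScreen. Buffer was PBS pH 7.4 with 0.01% Tween-20. Incubations ran 30 min at room temperature, with 10 ug/mL donor/acceptor beads.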
CtBP-E1A blk = qHTS Assay for Inhibitors of the CtBP/E1A Interaction. AlphaScreen GST-E1A/His-CtBP binding, 1536-well; active compounds read low. 340,000 compounds, 0.49% hits. activity change, % (no concentration beside the values); in the data active means activity change below about -65%; inconclusive means mostly about -30% to -63%
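In 5 uL wells, 23 nL compound meets equimolar GST-E1A and His-CtBP (5X stock 125 nM each) for 2 h, 37 °C. Beads (5X, 50 ug/mL) then 1 h, 37 °C, dark.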
BAZ2B block = qHTS Assay for Inhibitors of BAZ2B; Bromodomain adjacent to zinc finger domain protein 2B (Homo sapiens), Q9UIF8; AID 504333, 2011; Potency, µM (highest dose often 114 µM), actives largely listed as inhibitors; AlphaScreen BAZ2B-H3K14Ac peptide displacement; 360,000 compounds, 4.4% hits; further: nearly all actives have a fitted effect of over 60% in size
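Complex of BAZ2B and biotin-H3K14Ac (50 nM apiece) forms over 30 min at RT, then faces library compounds up to 110 uM for another 30 min; AlphaScreen beads added, 20 min dark incubation, luminescence read.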
Six1-Eya2 blk = qHTS Assay for Inhibitors of the Six1/Eya2 Interaction; Homeobox protein SIX1 (Homo sapiens) + Protein phosphatase EYA2 (Homo sapiens), …; AlphaScreen GST-Six1/His-Eya2 binding, biochemical; active compounds read low; activity change, % (no concentration beside the values); 360,000 compounds, 0.56% hits; in the data active means activity change below about -65%; inconclusive means mostly about -30% to -63%
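Homogeneous AlphaScreen proximity assay pairing GST-Six1 with His-tagged Eya2 (added as 5X mix: 250 nM and 500 nM) in 50 mM Tris pH 8.0, 300 mM NaCl, 1 mM TCEP. Glutathione donor and nickel acceptor beads; 1 h, 37 °C, dark.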
G9a block = qHTS Assay for Inhibitors of Histone Lysine Methyltransferase G9a. AID 504332, 2011. G9a H3K9 monomethylation, AlphaScreen, 2 h. 350,000 compounds, 8.8% hits. Potency, µM (series often up to 102 µM), usual class: inhibitors; further: nearly all actives have a fitted effect of over 75% in size
Target sequence (Q96KQ7 913-1193 limits assumed): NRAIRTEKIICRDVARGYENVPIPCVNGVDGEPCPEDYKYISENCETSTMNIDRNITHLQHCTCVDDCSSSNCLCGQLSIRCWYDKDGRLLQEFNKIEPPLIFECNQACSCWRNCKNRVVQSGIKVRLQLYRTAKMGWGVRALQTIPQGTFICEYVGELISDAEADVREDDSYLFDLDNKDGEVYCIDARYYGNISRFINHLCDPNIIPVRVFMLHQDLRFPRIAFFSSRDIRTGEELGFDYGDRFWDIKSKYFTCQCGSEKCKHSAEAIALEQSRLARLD
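G9a (20 nM) preincubated 15 min RT with compounds, then 500 nM biotinylated H3K9 peptide and 20 uM SAM added; 2 h RT reaction. Monomethyl-H3K9 product detected by AlphaScreen with anti-H3K9me1 antibody, streptavidin donor and anti-rabbit IgG acceptor beads.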
Of the large screens only hits and unclear results are named; the others gave an inactive call; ! = not confirmed by another sample. An excerpt weighted towards active compounds, which were near 10% of everything screened. Unless noted, the call rests on the fitted dose curve; in most records, active means well fitted inhibition curve with a large enough effect; inconclusive means small, poorly fitted or top-dose-only effect; inactive means no such curve, though single readings can be large or run the other way.

Cc1ccc(-c2cn3c(n2)sc2cc(C(=O)NC(C)C45CC6CC(CC(C6)C4)C5)ccc23)cc1 (centres undefined)	none (no result: CtBP-E1A blk, Six1-Eya2 blk)
CC(C)(C)c1ccc(Cc2n[nH]c(=S)[nH]c2=O)cc1	none
CN(Cc1ccc(Cl)cc1Cl)C(=O)CN1C(=O)NC2(CCCC2)C1=O	G9a block 35µM
COc1ccc2c(c1)-c1nc(/N=C/c3ccc(O)c(OC)c3)sc1CC2	JMJD2A Tudor inh inconclusive, HP1b chromo inh inconclusive, BAZ2B block inconclusive, G9a block inconclusive
N#C/C(=C/c1cn(CC(=O)O)c2ccccc12)C(=O)NCc1ccccc1	BAZ2B block inconclusive, G9a block 56µM
O=C(Nc1ccc(Cl)c(NC(=O)c2cccs2)c1)c1ccco1	G9a block 56.2µM (no result: CtBP-E1A blk)
Cc1nn(C(C)C(=O)NC2CCC(C)CC2)c(=O)c2cc3sccc3n12 (centres undefined)	none (no result: CtBP-E1A blk, Six1-Eya2 blk)
COc1cc(Cl)c(C)cc1N1C(=O)CN(Cc2ccccc2)C1=S	G9a block 35µM (no result: CtBP-E1A blk)
CC1CCCCC1N1CCN(C(=O)c2cccc(F)c2)CC1 (centres undefined)	JMJD2A Tudor inh 40µM, HP1b chromo inh inconclusive, BAZ2B block inconclusive, G9a block inconclusive
O=C(c1cc(S(=O)(=O)Nc2ccccc2F)c(Cl)cc1Cl)N1CCN(CCO)CC1	G9a block inconclusive
COc1ccc(C(=O)c2coc(-c3ccccc3C(=O)O)c2C(=O)O)cc1	none
CC(C)C(c1nnnn1C1CCCCC1)N1CCOCC1 (centres undefined)	none (no result: BAZ2B block)
COc1cccc(N/C=C/C(=O)c2ccc(Br)cc2)c1	none (no result: BAZ2B block, G9a block)
COC(=O)C1=C(C)NC(=O)/C1=C\c1cc(C)n(-c2ccccc2F)c1C	BAZ2B block 45µM (no result: G9a block)
CCN(CC)c1ccc(NS(=O)(=O)c2cc(-c3onc(C)c3C)ccc2OC)c(C)c1	JMJD2A Tudor inh inconclusive, G9a block 8.9µM (no result: CtBP-E1A blk, Six1-Eya2 blk)
CCC(CC)C(=O)N1c2ccccc2C(C)(c2ccccc2)CC1(C)C (centres undefined)	none (no result: CtBP-E1A blk, Six1-Eya2 blk)
CN(C(=O)CSc1nc2ccccc2s1)c1c(N)n(Cc2ccccc2)c(=O)[nH]c1=O	G9a block 25µM
COC(=O)c1c(NC(=O)c2cc3nc(-c4ccc(Br)cc4)cc(C(F)(F)F)n3n2)sc2c1CCCC2	none (no result: CtBP-E1A blk, Six1-Eya2 blk)
Cc1[nH]n(-c2ccccc2)c(=S)c1C=Nc1cccc([N+](=O)[O-])c1	JMJD2A Tudor inh 2.5µM, BAZ2B block 22µM (no result: G9a block)
CCc1ccc(-c2csc(NC(=O)C3=NN(c4ccccc4)C(=O)CC3)n2)cc1	none (no result: CtBP-E1A blk)
O=c1[nH]c(Cc2ccccn2)nc2scc(-c3ccc(Cl)cc3)c12	G9a block 39.8µM
Cn1c(=O)c2c(nc(NNC(=O)C(F)(F)F)n2C)n(C)c1=O	JMJD2A Tudor inh inconclusive, BAZ2B block inconclusive, G9a block 6.31µM
C[n+]1cc(C(O)(c2ccccc2)c2ccccc2)n2ccccc21	none (no result: HP1b chromo inh, CtBP-E1A blk, BAZ2B block, Six1-Eya2 blk, G9a block)
COc1ccc(NC(=S)Nc2ccc3nc(C)c(C)nc3c2)cc1	G9a block 45µM
CN1CCN(C2=C(Cl)C(=O)N(c3ccc(Cl)c(Cl)c3)C2=O)CC1	JMJD2A Tudor inh 22µM, BAZ2B block inconclusive, G9a block 32µM
CC(C)(C#CCN1CCCCC1)OCCOC(c1ccccc1)c1ccccc1	BAZ2B block inconclusive, G9a block inconclusive
COc1ccc(C(=O)Oc2ccc3oc(=O)sc3c2)cc1	G9a block inconclusive
COc1cc(NC(=O)Cn2c(=O)ccc3cc(S(=O)(=O)N4CCCC4)ccc32)cc(OC)c1	none (no result: CtBP-E1A blk, Six1-Eya2 blk)
CCCOC(=O)C1=C(C)NC(=O)NC1c1cc2c(cc1Br)OCO2 (centres undefined)	none
